Results on 52 compounds are retold here after PubChem BioAssay AID1745849 (National Center for Advancing Translational Sciences (NCATS), 2022).

Structures are written as SMILES. About 320 (15%) of roughly 2,100 compounds were called active. About 52% were inconclusive and are not listed. The list shows a part of the results. A number with no mark means an inactive call. Calls come from the whole dose curve; as a rule, active = well fitted cell-killing curve with a large enough effect; inconclusive = small, poorly fitted or top-dose-only effect, or effect the other way; inactive = flat fitted curve, though single readings scatter.
% is set by controls: 0 for no effect and ±100 for the full control effect; potency is the fitted concentration of half-maximal effect.

A short description of this test: Viability Counterscreen for CMV-Luciferase Assay of Inhibitors of ATXN expression. Note: nearly all actives have a fitted effect of over 55% in size. The settings on record: HEK-293 CMV-luciferase cells viability, protease fluorescence, 24 h; series mostly up to 57.5 µM; activity change, negative = cytotoxicity: at the top concentration. An excerpt:
PI: Daniel Scoles Ph.D. University of Utah School of Medicine, Salt Lake City, Utah MLPCN Grant: NS073009 Spinocerebellar ataxia type 2 (SCA2) is a multisystem neurodegenerative disease caused by a dominantly acting mutation leading to expansion of a polyQ domain in the ataxin-2 protein (ATXN2). SCA2 patients develop progressive ataxia and later lose function in other neuronal systems. Prominent parkinsonian signs develop in some patients. Like many neurodegenerative disorders, no symptomatic or disease-modifying treatments are known. The primary objective of the proposed research is to identify compounds inhibiting ATXN2 expression and to test them for efficacy in SCA2 mouse models. We have developed a cell-based assay paired with an in vivo mouse model using identical luciferase expression constructs. This approach takes advantage of an ATXN2-luciferase transgene, with the luciferase gene flanked by the upstream and downstream portions of the ATXN2 gene. Here we describe a 5-7 dose quantitative high thoroughput screen (qHTS) for compounds lowering ATXN2 expression. We screened the NIH Molecular Libraries Small Molecule Repository (MLSMR) and NCGC's mechanistically annotated (MIPE) and drug repurposing (NPC) collections of compounds for lowering expression of an ATXN2-luciferase reporter in HEK-293 cells. The assay is a multiplexed cell viability assay to ensure target reduction in the absence of cytotoxicity. Secondary qHTS assays included a CMV-luciferase reporter expressed in HEK-293 cells as well as a biochemical assay using recombinant luciferase to detect inhibitors of the reporter enzyme. Compounds that inhibit ATXN2 expression but is not cytotoxic were selected for confirmatory and secondary screens.
PROTOCOL TABLE (as described by Inglese J, Shamu CE and Guy RK. 2007) SEQUENCE No. (e.g., 1, 2, 3, etc.); […] (e.g., Cells, Incubation, Reagent, etc.); VALUE; DESCRIPTION. 1; Cells; 4 uL; white, solid bottom, 1536-well Greiner assay plate. 2; Incubation; 2 hr; 37 degree C in 5% humidified CO2. 3; Compounds; 23 nL; Kalypsis pintool (Wako USA) equipped with a 1536-well pin head. 4; Incubation; 24 hr; 37 degree C in 5% humidfified CO2. 5; Reagent; 1 uL; Gly-Phe-7-Amino-4-trifluoromethylcoumarin. 6; Incubation; 30 min; 37 degree C in 5% humidfified CO2. 7; Detection; Fluorescence; Viewlux plate reader (PerkinElmer). 8; Reagent; 3 uL; SteadyGlo luciferase solution (Promega). 9; Incubation; 5 min; room temperature. 10; Detection; Luminescence; ViewLux plate reader (PerkinElmer). NOTES (numbers refer to Sequence numbers above) 1. HEK-293 cells expressing CMV-luciferase reporter (designated as SC cells) were suspended in phenol-red free DMEM and dispensed in assay plates using a Multidrop Combi dispenser (Thermo Fisher Scientific). 2. Assay plates were incubated. Evaporation was prevented by covering assay plates with metal lids containing holes to allow gas diffusion. 3. Compounds were added in a dose response manner with the final concentrations of 57, 11.4, 2.28, 0.46, 0.091, 0.018, 0.0037 uM. Vehicle-only plates, with DMSO being pin-transferred to columns 5-48, were inserted uniformly at the beginning and the end of each library to monitor and record any shifts in assay performance. 5. 125 uM Gly-Phe-7-Amino-4-trifluoromethylcoumarin (MP Biomedicals) working concentration was used at a final concentration of 25 uM. 7. To assess cell viability; the assay plates were read using the ViewLux high-throughput CCD imager (PerkinElmer), wherein single end-point fluorescence measurement was acquired (excitation 405/10; emission 540/25 nm). 8. Detection reagent SteadyGlo Luciferase (Promega) was added to the assay plate. 10. Luminescence is then measured on the ViewLux imager equipped with a clear emission filter using a 2 sec exposure. […]
With `CC(=O)OC1CC2(O)C3CCC4CC(O)CCC4(C)C3CCC2(C)C1C1=CC(=O)OC1` (configuration not stated), the Potency is 0.501 µM (active). Take `O=c1[nH]c2ccccc2n1C1CCN(C(CCc2ccccc2)c2nnnn2C2CCCC2)CC1` (configuration not stated): the Potency was 11.2 µM (active). For `CSCCC(c1nnnn1-c1c(C)cccc1C)N1CCC2(CC1)C(=O)NCN2c1ccccc1` (configuration not stated), the Potency was 28.2 µM (active).

On to `Oc1c(Cl)cccc1Cc1cc(Cl)cc(Cl)c1O`, for which the Potency is 15.8 µM (active). With `CC(C)(C)n1nnnc1C(CCc1ccccc1)N1CCC(n2c(=O)[nH]c3ccccc32)CC1` (configuration not stated), the Potency is 20 µM (active).

Turning to `CN1C2CCC1/C(=C/c1ccccn1)C(=O)/C2=C\c1ccccn1`, the Potency is 0.708 µM (active).

As to `c1ccc(CNc2c3c(nc4ccccc24)CCC3)cc1`, the “activity change, negative = cytotoxicity” value is -29.3%. On to `O=C(Nc1ccc(OC(=O)N2CCCCC2)cc1)N1CCOCC1`, for which the “activity change, negative = cytotoxicity” value was -4.56%. As for `CCCCN=C[C@]12CCC(O)CC1(O)CCC1[C@@H]2CC[C@]2(C)[C@H](C3C=CC(=O)O3)CCC12O` (some centres not stated), the Potency was 1.78 µM (active).

Take `C[C@]12CCC3C(CCC4=CC(O)CC[C@@]43/C=N/O)C1(O)CCC2C1=CC(=O)OC1` (some centres not stated): the Potency was 1.41 µM (active).

Regarding `C1=NCCc2c1[nH]c1ccccc21`, the activity change, negative = cytotoxicity was 1.29% [at 11.4 µM]. As for `CCCCCCC(=O)N/N=C/c1c(O)n(CCc2ccccc2)c(=O)[nH]c1=O`, the Potency was 8.91 µM (active). Same read-out and setting: to `Cc1ccc(/C=C2\C(=O)NC(=S)N(c3ccccc3F)C2=O)s1` belongs 3.98 µM (active); to `COc1ccc(CC2C(=O)NC(C)C(=O)N(C)C3C(=O)N(C)C(Cc4ccc(O)c(c4)Oc4ccc(cc4)C3O)C(=O)NC(C)C(=O)NC(C)C(=O)N2C)cc1` (configuration not stated), 0.355 µM (active); to `Cc1cccc(C)c1-n1nnnc1C(c1cc2ccccc2o1)N1CCC(n2c(=O)[nH]c3ccccc32)CC1` (configuration not stated), 7.94 µM (active).

Consider `CC1OC(OC2C(O)CC(OC3C(O)CC(OC4CCC5(C)C(CCC6C5CCC5(C)C(C7=CC(=O)OC7)C(O)CC65O)C4)OC3C)OC2C)CC(O)C1O` (configuration not stated), for which the Potency was 0.251 µM (active). Same read-out and setting: for `C[C@]12CC[C@H](O)C[C@H]1CC[C@@H]1[C@@H]2CC[C@]2(C)[C@@H](C3=CC(=O)OC3)CC[C@]12O` the value was 0.794 µM (active); for `CCC(C)(O)C(=O)OC1C(=O)OC2CC3C(C)=CC(=O)C(O)C3(C)C3C4(O)OCC23C1C(C)C4O` (configuration not stated), 0.316 µM (active). The same measure, in the same setting: for `CC12CCC(O)CC1CCC1C2CCC2(C)C(C3=CC(=O)OC3)C(O)CC12O` (configuration not stated) the value was 7.94 µM (active). In the case of `COC12C(COC(N)=O)C3=C(C(=O)C(C)=C(N)C3=O)N1CC1C2N1C` (configuration not stated), the Potency is 12.6 µM (active). As for `c1ccc2sc(N3CCNCC3)nc2c1`, the “activity change, negative = cytotoxicity” value is 13.3%. In the case of `CC12CCC3C(CCC4(O)CC(O)CCC34C=NO)C1(O)CCC2C1=COC(=O)C1` (configuration not stated), the Potency was 0.891 µM (active).

For `CCCCCOc1ccc(C)cc1CN(CCCl)CCCl`, the Potency was 22.4 µM (active). For `CC(C)CNc1c2c(nc3ccccc13)CCC2`, the activity change, negative = cytotoxicity is -29.7% [at 11.4 µM].

For the compound `COC(=O)C(O)(c1ccc(NC(=S)NC(=O)c2ccc(Cl)cc2Cl)c(C)c1)C(F)(F)F` (configuration not stated), the activity change, negative = cytotoxicity was 1.53% [at 11.4 µM]. On to `N[C@@H](Cc1ccc(N(CCCl)CCCl)cc1)C(=O)O`, for which the Potency was 12.6 µM (active). With `C[C@H]1CCC[C@@H](O)CCC/C=C/c2cc(O)cc(O)c2C(=O)O1`, the Potency was 1.58 µM (active).

On to `CC1CC(C)CC(C)C(O)C(C#N)=CC=CCC(C2CCCC2C(=O)O)OC(=O)CC(O)C(C)C1` (configuration not stated), for which the Potency is 0.398 µM (active). With `CCCCCCC(=O)N/N=C/c1c(O)n(CCCC)c(=S)[nH]c1=O`, the “activity change, negative = cytotoxicity” value was -24.1%. `CCCCCn1c(=O)c(C(=O)NCc2ccccn2)c(O)c2ccccc21`: the activity change, negative = cytotoxicity is -15.5% [at 11.4 µM]. Take `C[C@@H]1O[C@@H](O[C@@H]2C=C3CC[C@@H]4C(CC[C@]5(C)[C@@H](c6ccc(=O)oc6)CC[C@]45O)[C@@]3(C)CC2)[C@H](O)[C@H](O)[C@H]1O` (some centres not stated): the Potency is 8.91 µM (active). Same read-out and setting: to `COc1cccc2c1C(=O)c1c(O)c3c(c(O)c1C2=O)CC(O)(C(C)=NO)CC3OC1CC(N)C(O)C(C)O1` (configuration not stated) belongs 14.1 µM (active). Consider `COc1ccc(CCNCc2ccc(F)cc2)cc1OC`, for which the activity change, negative = cytotoxicity was -21.2% [at 11.4 µM]. In the case of `C=CCCC[C@@H]1OC(=O)CNC(=O)C([C@@H](C)CC)NC(=O)[C@@H]2CCCN2C(=O)C([C@@H](C)CC)OC(=O)[C@H](Cc2ccccc2)N(C)C(=O)[C@H](C(C)C)NC(=O)C1(C)C` (some centres not stated), the Potency was 3.55 µM (active). The same measure, in the same setting: to `COC(=O)c1nc(-c2ccc3c(n2)C(=O)C(N)=C(OC)C3=O)c(N)c(-c2ccc(OC)c(OC)c2O)c1C` belongs 20 µM (active).

Consider `O=C(NN=Cc1ccc(N(CCCl)CCCl)cc1)c1cc(=O)[nH]c(=O)[nH]1`, for which the “activity change, negative = cytotoxicity” value was -16.7%. As for `O=C1NC(=O)C2(CCCc3ccc(N(CCCl)CCCl)cc32)N1` (configuration not stated), the Potency is 11.2 µM (active). For the compound `COC1C(O)C(C)OC(OC2C(Oc3cccc4c(O)c5c(=O)oc6ccc(C)c7c(=O)oc(c34)c5c67)OC(C)C(O)C2O)C1O` (configuration not stated), the activity change, negative = cytotoxicity is 7.77% [at 11.4 µM].

On to `CCC1(OC(=O)CN)C(=O)OCc2c1cc1n(c2=O)Cc2cc3ccccc3nc2-1` (configuration not stated), for which the activity change, negative = cytotoxicity is 14.6% [at 11.4 µM]. In the case of `Cc1ccc(-c2nc(N(C)C3CCN(C)CC3)c3ccccc3n2)cc1`, the “activity change, negative = cytotoxicity” value is -16.3%. Turning to `C[C@@H]1C[C@@H]([C@H](O)CC2CC(=O)NC(=O)C2)C(=O)[C@@H](C)C1`, the Potency was 1.78 µM (active). On the same count and under the same terms, to `COc1ccc(CC2NCC(O)C2OC(C)=O)cc1` (configuration not stated) belongs 0.282 µM (active).

Consider `O=C(CSC1c2ccccc2-c2ccccc21)N/N=C/c1ccccc1O`, for which the Potency is 3.55 µM (active). With `C[C@H]1[C@@H](OS(=O)(=O)O)C[C@@H]2C[C@H]([C@@H](O)c3cc(=O)[nH]c(=O)[nH]3)NC3=NC[C@H]1N32`, the Potency is 12.6 µM (active).

In the case of `CC[C@@]1(O)C(=O)OCc2c1cc1n(c2=O)Cc2cc3c(NC(=O)CN)cccc3nc2-1`, the activity change, negative = cytotoxicity was 25.7% [at 11.4 µM].

In the case of `CC(=NCCc1c[nH]c2ccccc12)c1c(O)n(Cc2ccccc2)c(=O)[nH]c1=O`, the “activity change, negative = cytotoxicity” value is -2.48%. The same measure, in the same setting: to `CCC(C)N1C(=O)/C(=C\c2cnc(N(C)C)nc2)C(=O)NC1=S` (configuration not stated) belongs 2.18%. Regarding `COc1ccc2c(c1)C(c1ccc(N(CCCl)CCCl)cc1)=NCC2`, the “activity change, negative = cytotoxicity” value was -25.6%.

`O=[N+]([O-])c1oc2ccc3ccccc3c2c1CCO`: the Potency is 20 µM (active). For `CN1C(=O)NC(=O)/C(=C\C=C\c2ccccc2[N+](=O)[O-])C1=O`, the Potency was 7.94 µM (active).

As to `O=C1NC(=O)N(CCc2ccc(F)cc2)C(=O)/C1=C/C=C/c1ccccc1`, the Potency is 7.94 µM (active).

In the case of `C[C@H]1CCC[C@H](O)CCCCCc2cc(O)cc(O)c2C(=O)O1`, the activity change, negative = cytotoxicity was -5.55% [at 11.4 µM].
